# Columns and labels:
# Assay type in all cases: functional
# [1] = tested on: Plasmodium falciparum; test: GSK_TCMDC: Inhibition of Plasmodium falciparum 3D7 in whole red blood cells, using parasite LDH activity as an index of growth. Test compounds present at 2uM
# [2] = tested on: Plasmodium falciparum; test: GSK_TCMDC: Inhibition of Plasmodium falciparum Dd2 in whole red blood cells, using parasite LDH activity as an index of growth. Test compounds present at 2uM
# [3] = tested on: HepG2; test: GSK_TCMDC: Percent inhibition of human HepG2 cell line. Test compounds present at 10uM.
Structure (SMILES),Inhibition [1],Inhibition [2],Inhibition [3]
COc1cc(Nc2nccc(-c3c(-c4cccc(NC(=O)c5c(F)cccc5F)c4)nn4ccccc34)n2)cc(OC)c1OC,98%,98%,74%
CN1CCCC1CCOc1ccc2c(c1)N(C(=O)Nc1cc(Br)cc(C(F)(F)F)c1)CC2.O=C(O)C(F)(F)F (configuration not stated),100%,97%,13%
Cc1cc(C)cc(OCC(O)CN(CCN2CCOCC2)C(=O)Nc2ccc(Br)cc2)c1.O=C(O)C(F)(F)F (configuration not stated),85%,19%,7%
O=C(Nc1ccc(Cl)cc1)N(CC1CC2CCC(C1)N2Cc1ccc(C(F)(F)F)cc1)c1ccc(N2CCOCC2)c(F)c1 (configuration not stated),85%,36%,31%
COc1ccc(OC)c(-c2ccc(=O)n(CC(=O)Nc3cccc4ccccc34)n2)c1,100%,95%,0%
CCCCNc1cc(NCCCC)c2c(n1)[nH]c1ccccc12,100%,94%,13%
COc1ccc2c(CCNc3nc(SC)ncc3C(=O)NCCc3ccc(F)cc3)c[nH]c2c1.O=C(O)C(F)(F)F,91%,49%,3%
Cn1c(-c2ccccc2)cc2c3c(=O)cc(C(F)(F)F)[nH]c3ccc21,95%,49%,21%
COc1cc2c(cc1C(F)(F)F)N(C(=O)Nc1cc(Br)cc(-c3cccnc3)c1)CC2,96%,34%,8%
O=C(/C=C/c1ccc(C(F)(F)F)cc1)NCCCCCN1CCN(C(=O)Nc2ccc(Cl)c(Cl)c2)CC1,95%,0%,37%
N#Cc1ccc(N2CCN(Cc3cccc(-c4ccc(-c5nc6cc(C(F)(F)F)ccc6[nH]5)cc4)c3)CC2)nc1.O=C(O)C(F)(F)F,100%,81%,39%
COc1ccc2nccc([C@@H](O)CN3CCC(NC(=O)c4[nH]c5ccccc5c4-c4ccccc4)CC3)c2c1,96%,68%,18%
Cl.O=C(NC1CCC(CCN2Cc3cccc(C(F)(F)F)c3C2)CC1)c1cccc(-c2cccnc2)c1 (configuration not stated),100%,67%,26%
O=C(c1ccc(F)c2ccccc12)N1CCc2cc3nccc(N4CCN5CCC[C@H]5C4)c3cc21,90%,54%,0%
Cc1cc(Oc2cc(NC(=O)c3sc4ncn(Cc5ccccc5F)c(=O)c4c3C)cc([N+](=O)[O-])c2)ccc1Cl,94%,24%,2%
CCc1nc(N)nc(N)c1-c1ccc(C(C)C)cc1,92%,0%,3%
O=C(Cc1ccc(NC(=O)c2ccc(O)c(-c3ccc(Cl)c(Cl)c3)c2)cc1)NCCN1CCOCC1,94%,24%,10%
CCCCCCN1CCCN(Cc2cccc(NC(=O)c3cc4ccccc4s3)c2)CC1.O=C(O)C(F)(F)F,88%,53%,31%
COc1ccc(NC(=O)c2ccc3[nH]c(-c4ccc(Cl)cc4)cc3c2)cc1OCCN(C)C,100%,78%,32%
